Source: PubChem BioAssay (National Center for Advancing Translational Sciences (NCATS))
This is one part of a sample in which hits are shown more often than they occur.
NS1 inh: blocks influenza NS1 protein function; 270,000 compounds, 0.4% hits; Potency, µM (titrated, usually from 46.1 µM), without a hit: top-dose activity, positive = more growth; further: potency means the concentration at half of the fitted maximal effect; actives are rising curves; nearly all actives have a fitted effect of over 50% in size
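S. cerevisiae expressing influenza A NS1, grown in glucose, washed, then diluted 1:100 into pH 6.0 -URA galactose medium with 23 nl compound. Growth recovery read as OD600; NS1-free strain serves as control.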
CHX counter: counter-screen for Shiga toxin inhibitors: cycloheximide protein synthesis inhibition; max response, %; cell reporter, cycloheximide protein synthesis inhibition counterscreen; 300,000 compounds, 12% hits; AID 2314; in the data active means max response mostly above about 13%, no sharp cut-off; inactive means mostly below about 14%; further: read at 38.3 µM for the half of the compounds with a filed dose; 0% is about no effect
AmpC inh detg: inhibitors of E. coli AmpC beta-lactamase with detergent; AmpC hydrolysis of nitrocefin, absorbance 480 nm, 0.01% Triton; Potency, µM (highest dose often 114 µM), inactives show at the highest dose activity change, negative = inhibition, most hits filed as inhibitors; 370,000 compounds, 0.041% hits; AID 485294; active means well fitted curve in the direction sought with a large enough effect; inconclusive means small, poorly fitted or top-dose-only effect, or another doubt; inactive means no such curve, though single readings can be large; an effect the other way counts as inactive or inconclusive;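 further: potency means the concentration at half of the fitted maximal effect; 0% = no-compound wells and -100% = no-enzyme wells; nearly all actives have a fitted effect of over 25% in size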
Target sequence (P00811 whole entry, looked up): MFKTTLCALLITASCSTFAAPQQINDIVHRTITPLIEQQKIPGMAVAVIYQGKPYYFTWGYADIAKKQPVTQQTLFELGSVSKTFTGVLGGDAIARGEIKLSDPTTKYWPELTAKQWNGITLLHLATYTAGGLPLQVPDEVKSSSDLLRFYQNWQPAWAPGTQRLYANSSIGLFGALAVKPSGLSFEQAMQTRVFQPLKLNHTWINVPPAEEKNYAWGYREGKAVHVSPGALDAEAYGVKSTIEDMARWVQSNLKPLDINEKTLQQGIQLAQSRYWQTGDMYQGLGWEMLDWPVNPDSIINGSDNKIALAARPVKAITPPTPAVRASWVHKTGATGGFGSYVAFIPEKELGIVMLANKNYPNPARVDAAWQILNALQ
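20 mM phosphate pH 7.0 + 0.01% (detergent screen) or 0.0001% Triton X-100; 5.3 nM AmpC reagent; cpd preinc 15 min RT; nitrocefin (800 uM stock) to start; A480 q20 s × 4 min; Activity was normalised to no-enzyme and no-compound control wells.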
AmpC no deterg: blocks E. coli AmpC beta-lactamase in detergent-free assay. P00811. AmpC nitrocefin hydrolysis, absorbance 480 nm, 0.0001% Triton. Potency, µM (top dose mostly 57.1 µM), without a hit: at the top dose activity change, negative = inhibition, actives largely listed as inhibitors. 330,000 compounds, 0.52% hits. AID 485341; active means well fitted curve in the direction sought with a large enough effect; inconclusive means small, poorly fitted or top-dose-only effect, or another doubt; inactive means no such curve, though single readings can be large; an effect the other way counts as inactive or inconclusive;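 further: potency means the concentration at half of the fitted maximal effect; plate controls were no compound for no effect and no enzyme for full effect; nearly all actives have a fitted effect of over 20% in size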
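20 mM phosphate pH 7.0 + 0.01% (detergent screen) or 0.0001% Triton X-100; 5.3 nM AmpC reagent; cpd preinc 15 min RT; nitrocefin (800 uM stock) to start; A480 q20 s × 4 min; Activity was normalised to no-enzyme and no-compound control wells.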
Shiga inhibitor: inhibitors of Shiga toxin in Vero cells | Vero cells, Shiga toxin protein synthesis inhibition reporter | inhibition, % at 38.7 µM | 290,000 compounds, 9.2% hits | AID 2315; in the data active means inhibition mostly above about 28%, no sharp cut-off; inactive means mostly below about 43%; further: 0% is about no effect
Flu NS1 inh: influenza NS1 function inhibition validation | 1,400 tested, under 10 active | influenza NS1 function cell assay, 15-point titration | activity change, negative = inhibition, % at 32.9 µM | shares compounds with NS1 inh | AID 492980; further: 0% is about no effect
Flu PR8 replic: reduces influenza A/PR/8/34 replication in MDCK cells; shares compounds with NS1 inh; MDCK infected influenza A/PR/8/34, virus titer TCID50; hits give low values; virus titer (log TCID50), log10 TCID50 at 5 µM; 95 compounds, 30% hits; call rule not given here
* hit, by the source's call. Unless noted, the call rests on the fitted dose curve.

`C#CCOc1ccc(/C=C2/C(=O)NN(c3ccc(F)cc3)C2=O)cc1OC` gave NS1 inh 3.55µM*, CHX counter -4.6, AmpC inh detg -18.7%, AmpC no deterg -18.5%, Shiga inhibitor -3.7 and Flu NS1 inh 36.9.
Screening CCN(C(=O)Cn1nc2c3cc(F)ccc3n(Cc3cccc(C)c3)cc-2c1=O)c1cccc(C)c1 returned AmpC inh detg -6.4%.
O=C(NNC(=S)NC1CCCCC1)c1cccs1 was read as NS1 inh 2.51µM*, CHX counter 10.8, AmpC inh detg 3.8%, AmpC no deterg -0.7%, Shiga inhibitor 20.7 and Flu NS1 inh 11.4.
Screening CCN(CC)c1ccc(/C=N/Nc2ccc(C)cc2)c(O)c1 returned NS1 inh 12.5%, CHX counter 9.8, AmpC inh detg 1.9%, AmpC no deterg -40.2% and Shiga inhibitor 23.7.
For Cc1nc2c(ccc3nc(NC(=O)c4ccc5c(c4)OCCO5)sc32)s1 the results were NS1 inh inconclusive, CHX counter 45.0*, AmpC inh detg -1.0%, AmpC no deterg 6.3%, Shiga inhibitor 42.7 and Flu NS1 inh -30.4.
For CC1Cc2nc(SCC(=O)Nc3nccs3)n(Cc3ccccc3)c(=O)c2S1 (stereo unspecified) the results were NS1 inh 20µM*, CHX counter 0.8, AmpC inh detg -2.0%, AmpC no deterg -30.6%, Shiga inhibitor -8.2 and Flu NS1 inh -17.1.
`Cc1ccc(S(=O)(=O)N(C)C)cc1-n1c(SCC(=O)Nc2ccc(F)cc2)nc2ccccc2c1=O` gave NS1 inh 12.6µM*, CHX counter 3.7, AmpC inh detg 3.3%, AmpC no deterg 18.6%, Shiga inhibitor -1.0 and Flu NS1 inh 16.9.
Screening Cc1cc(C)cc(NC(=O)N2CCC(CN3CCc4ccccc4C3)CC2)c1 returned AmpC inh detg 9.0%.
Screening COc1ccc(/C=C(/NC(=O)c2ccccc2)C(=O)N2CCOCC2)cc1OC returned NS1 inh inconclusive, CHX counter 5.0, AmpC inh detg -3.6%, AmpC no deterg -14.1%, Shiga inhibitor 4.5 and Flu NS1 inh 3.3.
CC(=O)c1ccc(NS(=O)(=O)c2cccc(C(=O)Nc3ccccc3C(=O)O)c2)cc1 was read as NS1 inh 12.6µM*, CHX counter -1.7, AmpC inh detg -17.8%, AmpC no deterg -31.2%, Shiga inhibitor -3.3 and Flu NS1 inh 31.2.
For COc1ccc(C2C(C#N)=C(N)N(c3ccccc3C#N)C3=C2C(=O)CCC3)cc1CN1CCCC1 (stereo unspecified) the results were NS1 inh -1.6%, CHX counter -4.4, AmpC inh detg -6.9%, AmpC no deterg -3.1% and Shiga inhibitor -4.1.
CN(C)c1ccc(-c2nc(-c3ccncc3)no2)cc1[N+](=O)[O-] was read as AmpC inh detg 20.8%.
For Cc1ccccc1C(=O)Nc1cccc(C(=O)Nc2ccccc2C(=O)O)c1 the results were NS1 inh 11.2µM*, CHX counter -2.0, AmpC inh detg -6.1%, AmpC no deterg -19.6%, Shiga inhibitor -2.9 and Flu NS1 inh 14.0.
Cn1cnnc1SCC(=O)Nc1ccccc1Sc1ccccc1 was read as NS1 inh 0.891µM*, CHX counter -0.8, AmpC inh detg inconclusive, AmpC no deterg 22.4%, Shiga inhibitor -29.0 and Flu NS1 inh -1.1.
`Cc1cc(NC(=O)CCC(=O)N(CC(=O)NC2CCCC2)c2cccc(F)c2)no1` gave NS1 inh inconclusive, CHX counter 0.6, AmpC inh detg 1.7%, AmpC no deterg 15.9%, Shiga inhibitor -13.8 and Flu NS1 inh -7.0.
For Cc1ccc(S(=O)(=O)n2nc(C)cc2N)cc1 the results were NS1 inh 22.4µM*, CHX counter -1.7, AmpC inh detg 0.1%, AmpC no deterg -2.5%, Shiga inhibitor 1.7 and Flu NS1 inh 3.0.
Cc1ccc(N2C(=O)CC(N(O)C3CC(=O)N(c4ccc(C)cc4)C3=O)C2=O)cc1 (stereo unspecified) was read as NS1 inh 20µM*, CHX counter 0.3, AmpC inh detg 3.7%, AmpC no deterg -15.2%, Shiga inhibitor 35.9 and Flu NS1 inh inconclusive.
For CCS(=O)(=O)Nc1cccc(C2=NN(S(=O)(=O)c3ccc(C)cc3)C(c3cccs3)C2)c1 (stereo unspecified) the results were NS1 inh 12.6µM*, CHX counter -0.6, AmpC inh detg inconclusive, AmpC no deterg -31.2%, Shiga inhibitor 6.3 and Flu NS1 inh 13.5.
For CC(C)COc1ccc(-c2nn(-c3ccccc3)cc2C(=O)Nc2nccs2)cc1 the results were NS1 inh 11.2µM*, CHX counter -0.3, AmpC inh detg -0.5%, AmpC no deterg -21.0%, Shiga inhibitor 10.2 and Flu NS1 inh -0.1.
For O=C(C1CCC(=O)N(C2CCCC2)C1)N1CCC(Oc2ccccc2Cl)CC1 (stereo unspecified) the results were NS1 inh -3.7%, CHX counter -0.9, AmpC inh detg -0.2%, AmpC no deterg 212.9% and Shiga inhibitor -23.0.
Cc1cccn2c(CNCC3(c4ccccc4)CCCC3)c(C(=O)N3CCOCC3)nc12 was read as NS1 inh 1.3%, CHX counter 0.3, AmpC inh detg -4.6%, AmpC no deterg 110.4% and Shiga inhibitor -6.3.
`CCS(=O)(=O)c1nnnn1-c1ccccc1S(C)(=O)=O` gave NS1 inh 14.1µM*, CHX counter 20.0, AmpC inh detg 0.9%, AmpC no deterg -3.8%, Shiga inhibitor 17.2 and Flu NS1 inh 5.4.
Screening CCCCCOc1ccc(NC(=O)C(=O)NCCCn2ccnc2)cc1 returned NS1 inh 0.8%, CHX counter -1.8, AmpC inh detg -5.8%, AmpC no deterg -2.1% and Shiga inhibitor -24.1.
For COc1ccc(CN2CCN(c3nc4ccccc4s3)CC2)cc1 the results were NS1 inh 0.0%, CHX counter 15.7, AmpC inh detg -4.4%, AmpC no deterg -2.6% and Shiga inhibitor 20.7.
For CC(C)c1nc2n[nH]c(N)c2c2c1CSC(C)(C)C2 the results were NS1 inh 5.62µM*, CHX counter 10.8, AmpC inh detg 1.0%, AmpC no deterg -13.4%, Shiga inhibitor 15.2 and Flu NS1 inh 36.0.
COC(=O)c1cc2oc(C)cc2n1CC(=O)Nc1ccc(C)cc1C was read as AmpC inh detg -2.9%.
